Values joined by “and” are separate entries in the source; they are usually repeats but may differ in a detail not shown here. Equal entries are not always repeated. The campaign covered roughly 5,500 compounds. About 2,000 (36%) were called active. About 18% were inconclusive and are not listed. Cut-off read from the data, not from the text of the source: active = normalized growth mostly below about 0.91 (no sharp cut-off); inconclusive = no clear call, values can overlap the other calls; inactive = mostly above about 0.92. Some of the results follow.
Test: chemical genetic growth profiling, strain panel (AID 1159580);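 note: tested at 20 µM; growth read once vehicle control cultures reached saturation at 30 °C; 1 = growth at the plate median or of vehicle wells; lower values mean less growth of the strain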
Conditions: growth OD

Measured: normalized growth

CC(C)NCC(O)c1cc(O)cc(O)c1 (centres undefined)
inactive: S. cerevisiae deletion strains, locus YJR043C, strain POL32, stronger effect = lower value 1.02 | S. cerevisiae deletion strains, locus YJR066W, strain TOR1, stronger effect = lower value 0.916 | S. cerevisiae deletion strains, locus YKL009W, strain mrt4, stronger effect = lower value 0.967 | S. cerevisiae deletion strains, locus YKL068W, stronger effect = lower value 0.989 | S. cerevisiae deletion strains, locus YKL085W, strain MDH1 (second series), stronger effect = lower value 0.979 | S. cerevisiae deletion strains, locus YKL085W, strain MDH1, stronger effect = lower value 0.979 | S. cerevisiae deletion strains, locus YKL160W, strain elf1, stronger effect = lower value 0.983 | S. cerevisiae deletion strains, locus YKL190W, strain CNB1, stronger effect = lower value 0.989 | S. cerevisiae deletion strains, locus YKR001C, strain vps1, stronger effect = lower value 1.02 | S. cerevisiae deletion strains, locus YKR026C, strain gcn3, stronger effect = lower value 1 | S. cerevisiae deletion strains, locus YKR091W, strain srl3, stronger effect = lower value 0.986 | S. cerevisiae deletion strains, locus YLL001W, strain dnm1, stronger effect = lower value 0.951 | S. cerevisiae deletion strains, locus YLL026W, stronger effect = lower value 0.999 | S. cerevisiae deletion strains, locus YLL041C, strain sdh2, stronger effect = lower value 0.99 | S. cerevisiae deletion strains, locus YLR027C, strain aat2, stronger effect = lower value 0.998 | S. cerevisiae deletion strains, locus YLR039C, strain RIC1, stronger effect = lower value 0.995 | S. cerevisiae deletion strains, locus YLR058C, strain SHM2, stronger effect = lower value 0.994 | S. cerevisiae deletion strains, locus YLR102C, strain apc9, stronger effect = lower value 0.994 | S. cerevisiae deletion strains, locus YLR113W, strain HOG1, stronger effect = lower value 0.972 | S. cerevisiae deletion strains, locus YLR221C, strain rsa3, stronger effect = lower value 0.983 | S. cerevisiae deletion strains, locus YLR258W, strain gsy2, stronger effect = lower value 0.993 | S. cerevisiae deletion strains, locus YLR262C, strain YPT6 (second series), stronger effect = lower value 0.972 | S. cerevisiae deletion strains, locus YLR262C, strain YPT6, stronger effect = lower value 0.98 | S. cerevisiae deletion strains, locus YLR268W, strain sec22, stronger effect = lower value 1.01 | S. cerevisiae deletion strains, locus YLR320W, strain mms22, stronger effect = lower value 0.984 | S. cerevisiae deletion strains, locus YLR330W, strain CHS5, stronger effect = lower value 0.998 | S. cerevisiae deletion strains, locus YLR342W, strain FKS1 (second series), stronger effect = lower value 1.01 | S. cerevisiae deletion strains, locus YLR342W, strain FKS1, stronger effect = lower value 0.987 | S. cerevisiae deletion strains, locus YLR357W, strain rsc2, stronger effect = lower value 0.974 | S. cerevisiae deletion strains, locus YLR370C, strain arc18, stronger effect = lower value 0.975 | S. cerevisiae deletion strains, locus YLR371W, strain rom2, stronger effect = lower value 1 | S. cerevisiae deletion strains, locus YLR384C, strain iki3, stronger effect = lower value 0.993 | S. cerevisiae deletion strains, locus YLR418C, strain cdc73, stronger effect = lower value 0.984 | S. cerevisiae deletion strains, locus YML016C, strain PPZ1, stronger effect = lower value 1.01 | S. cerevisiae deletion strains, locus YML032C, strain rad52, stronger effect = lower value 1.01 | S. cerevisiae deletion strains, locus YML120C, strain ndi1, stronger effect = lower value 0.965 | S. cerevisiae deletion strains, locus YML124C, strain tub3, stronger effect = lower value 1 | S. cerevisiae deletion strains, locus YMR058W, strain fet3, stronger effect = lower value 0.996 | S. cerevisiae deletion strains, locus YMR078C, strain ctf18, stronger effect = lower value 0.988 | S. cerevisiae deletion strains, locus YMR125W, strain sto1, stronger effect = lower value 0.971 | S. cerevisiae deletion strains, locus YMR129W, stronger effect = lower value 0.992 | S. cerevisiae deletion strains, locus YMR205C, strain PFK2, stronger effect = lower value 0.955 | S. cerevisiae deletion strains, locus YMR223W, strain ubp8, stronger effect = lower value 0.975 | S. cerevisiae deletion strains, locus YMR231W, strain pep5, stronger effect = lower value 0.998 | S. cerevisiae deletion strains, locus YMR307W, strain GAS1, stronger effect = lower value 1.04 | S. cerevisiae deletion strains, locus YNL067W, strain RPL9B, stronger effect = lower value 0.995 | S. cerevisiae deletion strains, locus YNL071W, strain lat1, stronger effect = lower value 0.98 | S. cerevisiae deletion strains, locus YNL128W, strain TEP1, stronger effect = lower value 0.967 and 0.965 | S. cerevisiae deletion strains, locus YNL153C, strain GIM3, stronger effect = lower value 1.01 | S. cerevisiae deletion strains, locus YNL175C, strain NOP13, stronger effect = lower value 1 | S. cerevisiae deletion strains, locus YNL183C, strain NPR1, stronger effect = lower value 0.924 | S. cerevisiae deletion strains, locus YNL197C, strain WHI3, stronger effect = lower value 1.01 | S. cerevisiae deletion strains, locus YNL209W, strain ssb2, stronger effect = lower value 0.988 | S. cerevisiae deletion strains, locus YNL224C, strain SQS1, stronger effect = lower value 0.997 | S. cerevisiae deletion strains, locus YNL233W, strain BNI4, stronger effect = lower value 0.997 | S. cerevisiae deletion strains, locus YNL248C, strain rpa49, stronger effect = lower value 0.985 | S. cerevisiae deletion strains, locus YNL250W, strain rad50, stronger effect = lower value 0.979 | S. cerevisiae deletion strains, locus YNL271C, strain bni1, stronger effect = lower value 0.98 | S. cerevisiae deletion strains, locus YNL298W, strain CLA4, stronger effect = lower value 0.975 | S. cerevisiae deletion strains, locus YNL307C, strain MCK1, stronger effect = lower value 0.995 | S. cerevisiae deletion strains, locus YNL322C, strain KRE1 (second series), stronger effect = lower value 0.986 | S. cerevisiae deletion strains, locus YNR049C, strain mso1, stronger effect = lower value 0.993 | S. cerevisiae deletion strains, locus YNR052C, strain pop2, stronger effect = lower value 0.987 | S. cerevisiae deletion strains, locus YOL012C, strain htz1 0.863 | S. cerevisiae deletion strains, locus YOL147C, strain pex11, stronger effect = lower value 0.992 | S. cerevisiae deletion strains, locus YOR001W, strain rrp6, stronger effect = lower value 0.994 | S. cerevisiae deletion strains, locus YOR061W, strain CKA2, stronger effect = lower value 1 | S. cerevisiae deletion strains, locus YOR069W, strain VPS5, stronger effect = lower value 0.996 | S. cerevisiae deletion strains, locus YOR070C, strain gyp1, stronger effect = lower value 0.993 | S. cerevisiae deletion strains, locus YOR080W, strain dia2, stronger effect = lower value 1 | S. cerevisiae deletion strains, locus YOR083W, strain WHI5 (second series), stronger effect = lower value 1 | S. cerevisiae deletion strains, locus YOR083W, strain WHI5, stronger effect = lower value 0.96 | S. cerevisiae deletion strains, locus YOR106W, strain vam3, stronger effect = lower value 0.976 | S. cerevisiae deletion strains, locus YOR136W, strain idh2, stronger effect = lower value 0.997 | S. cerevisiae deletion strains, locus YOR144C, strain elg1, stronger effect = lower value 1.01 | S. cerevisiae deletion strains, locus YOR184W, strain ser1, stronger effect = lower value 0.991 | S. cerevisiae deletion strains, locus YOR231W, strain MKK1, stronger effect = lower value 0.97 | S. cerevisiae deletion strains, locus YOR265W, strain rbl2, stronger effect = lower value 0.994 | S. cerevisiae deletion strains, locus YOR270C, strain vph1, stronger effect = lower value 0.98 | S. cerevisiae deletion strains, locus YOR290C, strain snf2, stronger effect = lower value 0.929 | S. cerevisiae deletion strains, locus YOR316C, strain cot1, stronger effect = lower value 0.993 | S. cerevisiae deletion strains, locus YPL051W, strain arl3, stronger effect = lower value 0.989 | S. cerevisiae deletion strains, locus YPL055C, strain LGE1, stronger effect = lower value 1.02 | S. cerevisiae deletion strains, locus YPL078C, strain atp4, stronger effect = lower value 0.967 | S. cerevisiae deletion strains, locus YPL106C, strain sse1, stronger effect = lower value 0.978 | S. cerevisiae deletion strains, locus YPL240C, strain hsp82, stronger effect = lower value 0.984 | S. cerevisiae deletion strains, locus YPL241C, strain CIN2, stronger effect = lower value 0.996 | S. cerevisiae deletion strains, locus YPL256C, strain CLN2, stronger effect = lower value 0.953 | S. cerevisiae deletion strains, locus YPR119W, strain clb2, stronger effect = lower value 0.984 | S. cerevisiae deletion strains, locus YPR141C, strain kar3, stronger effect = lower value 0.976 | S. cerevisiae deletion strains, locus YPR163C, strain tif3, stronger effect = lower value 0.991 | S. cerevisiae deletion strains, locus YPR167C, strain met16, stronger effect = lower value 0.991 | S. cerevisiae deletion strains, strain wtn01, stronger effect = lower value 0.998 | S. cerevisiae strains, strain wild type, stronger effect = lower value 1.01
